SENP8 block-1: inhibitors of human SENP8 protease; Q96LD8; purified SENP8, Z-RLRGG-aminoluciferin cleavage, luminescence; inhibition, % at 10 µM; actives 1.2% (n = 330,000); in the data active = inhibition above about 50%
SENP8 block-2: inhibitors of human SENP8 protease; inhibition, % at 20 µM; actives 0.64% (n = 360,000); Q96LD8; recombinant SENP8, Nedd8 substrate fluorescence; in the data active = inhibition mostly above about 40%, no sharp cut-off; inactive = mostly below about 27%
PPC-1+TRAIL kill: PPC-1 cancer cell killing with TRAIL present | cell killing (% activity), % at 4 µM or 5 µM | actives 0.41% (n = 220,000) | AID 1443 | PPC-1 cells + TRAIL, ATPLite viability luminescence;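 active = cell killing above 50% in the first pass at 4 µM, then a duplicate retest at 5 µM averaging 50% or more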
C8 TRAIL sens: caspase-8 TRAIL sensitization | NB7+C8 cells + TRAIL, ATPlite viability luminescence | inhibition (viability loss, TRAIL sensitization), % at 10 µM | actives 1% (n = 360,000);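 active = compounds causing at least 50% loss of cell viability in the single-dose screen, relative to plate controls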
SENP7 inh: blocks the human protease SENP7 | Q9BQF6 | recombinant SENP7, Z-RLRGG-aminoluciferin luminescence, 40 min | inhibition, % at 5 µM | actives 1.5% (n = 330,000) | AID 434973;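 active = inhibition above about 50% at the single test dose, limit read from the data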
SENP6 block: blocks the human protease SENP6; inhibition, % at 10 µM; actives 1.8% (n = 330,000); Recombinant SENP6 catalytic domain, aminoluciferin luminescence; Q9GZR1;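 active = inhibition above about 50% at the single tested dose, limit read from the data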
Target sequence (Q9GZR1 628-1112 limits assumed): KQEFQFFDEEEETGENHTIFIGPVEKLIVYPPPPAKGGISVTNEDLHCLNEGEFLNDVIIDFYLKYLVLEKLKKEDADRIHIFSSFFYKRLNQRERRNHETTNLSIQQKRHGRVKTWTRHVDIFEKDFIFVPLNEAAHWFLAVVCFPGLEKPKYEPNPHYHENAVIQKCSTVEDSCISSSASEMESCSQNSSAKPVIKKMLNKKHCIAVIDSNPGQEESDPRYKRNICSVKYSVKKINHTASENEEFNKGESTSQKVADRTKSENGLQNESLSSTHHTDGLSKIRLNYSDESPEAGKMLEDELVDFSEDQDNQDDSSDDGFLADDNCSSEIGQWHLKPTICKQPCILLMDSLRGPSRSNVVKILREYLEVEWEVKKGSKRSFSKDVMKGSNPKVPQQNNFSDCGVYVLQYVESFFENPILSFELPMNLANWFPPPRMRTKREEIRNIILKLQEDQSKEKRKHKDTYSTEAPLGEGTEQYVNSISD
Hits are given with their value; 0 = inactive; - = not tested or not shown. Sampled rows, rich in hits. Any-hit rate of the full collection: about 3%.

SMILES	SENP8 block-1	SENP8 block-2	PPC-1+TRAIL kill	C8 TRAIL sens	SENP7 inh	SENP6 block
Nc1ccc(N2CCN(c3ccc(Cl)c(Cl)c3)CC2)cc1	0	41	0	0	0	0
CC1=Nc2cccc3cccc(c23)N1C	0	44.5	0	0	0	0
CC1CCCC(NC(=O)NC(=O)COC(=O)C2=NN(c3ccccc3)C(=O)CC2)C1C (stereo unspecified)	0	0	-	0	0	0
CCN(CC)c1ccc(N=Cc2ccc([N+](=O)[O-])o2)cc1	0	0	53	0	0	0
Cc1ccc(NC(=O)N2CCCC2C(=O)Nc2nnc(C(C)C)s2)cc1 (stereo unspecified)	0	0	-	0	0	0
O=C1C(Cl)=C(NCc2ccco2)C(=O)c2ccccc21	-	46.3	-	0	-	-
COc1cc(OC)nc(Nc2nc(C(N)Cc3ccc(C(F)(F)F)cc3)cs2)n1 (stereo unspecified)	-	0	-	79.8	-	-
CCN1CCC(O)(/C=C/c2ccc(C(C)C)cc2)C(C(=O)/C=C/c2ccc(C(C)C)cc2)C1 (stereo unspecified)	-	0	-	87	-	-
Cc1cc(=O)[nH]c2nnc(-c3ccc(Br)cc3)n12	0	0	-	73	0	0
COc1ccc(-c2cc3c(=O)n(CC(=O)NCCCN4CCN(Cc5ccccc5)CC4)ncn3n2)cc1	0	0	-	80	0	0
CCOC(=O)C1=C(O)C(=O)N(c2ccc(S(N)(=O)=O)cc2)C1c1cccc([N+](=O)[O-])c1 (stereo unspecified)	0	0	0	0	0	0
COc1ccccc1N1CCN(/N=C/c2ccc(Cl)c([N+](=O)[O-])c2)CC1	0	0	-	0	0	0
CCCn1c(-c2ccc(OC)cc2)nc2ccccc21	0	0	0	0	0	0
COC(=O)c1sccc1-n1cccc1C(=O)C(=O)Nc1ccc(F)cc1	0	0	0	0	0	0
O=C1c2ccccc2C(=O)c2c1cccc2N1CCCC1	-	46.3	0	0	-	-
CCCCOc1ccc(-c2nc(=S)[nH][nH]2)cc1	0	0	0	61.5	0	0
COc1nccnc1NS(=O)(=O)c1ccc(NC(=S)NC(=O)c2ccc(F)cc2)cc1	78	0	0	0	69	86
CC(=O)N1CC=C2C(C#N)=C(N)C(C#N)(C#N)[C@H](c3ccoc3)[C@H]2C1	0	0	0	0	0	0
Cc1cc(N/N=C/c2ccccc2O)nc(-c2ccccc2O)n1	0	0	0	0	0	0
CC(=O)c1sc(NC(=O)c2ccc(C)c(C)c2)nc1C	0	0	0	0	0	0
CCOC(=O)CCCCCC(=O)Nc1ccc2c(c1)C(=O)N([C@@H](C)CO)C[C@H](C)[C@H](CN(C)C(=O)Nc1ccc(F)cc1)OCCCC[C@H](C)O2	-	0	-	0	-	-
O=C(COC(=O)c1ccccc1C(=O)c1ccc(Cl)c([N+](=O)[O-])c1)NC1CC1	0	0	0	92.9	0	0
O=C(/C=C/c1ccc(OC(F)F)cc1)Nc1cccc(S(=O)(=O)NC2=NCCCCC2)c1	0	0	-	57.4	0	0
CC(C)(C)c1ccc(C(=O)Nc2cccc(S(=O)(=O)NC3=NCCC3)c2)cc1	0	0	-	86.0	0	0
O=[N+]([O-])c1ccc(N2CCN(CCO)CC2)cc1Sc1ccccn1	0	0	0	0	0	0
SMILES	SENP8 block-1	SENP8 block-2	PPC-1+TRAIL kill	C8 TRAIL sens	SENP7 inh	SENP6 block
CCCCCCCCCCCCCCC[C@@H](O)[C@@H](N)CO	-	0	-	95	-	-
Cc1cc(N/N=C\c2ccccc2)nc(-c2ccccc2O)n1	0	0	0	56	0	0
CCC(C)c1ccc(O)c(NC(=S)NC(=O)c2cccs2)c1 (stereo unspecified)	-	0	-	58.3	-	-
O=C1C(=Cc2ccc(Cl)cc2)CCc2ccccc21	-	0	-	81	-	-
CN(C)CC1CCC/C(=C/c2ccc(Cl)cc2)C1=O (stereo unspecified)	-	0	-	0	-	-
CCN(c1ccccc1)S(=O)(=O)c1cccc(C(=O)NCCOc2ccccc2OC)c1	0	0	-	0	0	0
COc1ccc(C(=O)Nc2cc(C)on2)c(OC)c1	0	0	-	0	0	0
COc1cccc(N=Nc2ccc(O)c3ncccc23)c1	73	0	-	0	62	77
Cc1ccccc1Oc1ccc2c(c1)[C@@H]1C[C@H](N(C)C(=O)c3ccc(C#N)cc3)[C@H]([C@H](C)O)C(=O)N1CC2	-	0	-	0	-	-
Cc1n[nH]c(C)c1S(=O)(=O)N1CCc2ccccc2C1	0	0	-	0	0	0
O=C1c2ccccc2-c2onc3ccc(N4CCCC4)c1c23	-	80.8	0	0	-	-
c1ccc2sc(SCc3ccc(-c4nnco4)cc3)nc2c1	89	0	0	0	89	96
CCOc1cc2c(C#N)c(N3CCCC3)nc(N)c2c(N)n1	0	0	-	0	0	0
O=C(NC(=S)Nc1cccnc1)c1cccs1	0	0	0	0	0	0
CCOC(=O)/C(N=Nc1ccc(F)cc1)=C(/O)c1ccc([N+](=O)[O-])cc1	0	42.6	0	0	0	0
O=C(N/N=C/c1sc(=O)n(-c2ccccc2)c1Cl)c1ccccc1	55.6	0	0	0	75.6	83.3
COc1ccc(CN(C)CCCn2cnc3c(OCc4ccccc4)ncnc32)cc1OC	-	0	-	0	-	-
COC(=O)c1ccc2c(c1)C(C)(C)C(/C=C/c1ccc(OC)c(OC)c1OC)=[N+]2C	0	0	0	67	0	0
O=C1C(Cl)=C(NS(=O)(=O)c2ccc([N+](=O)[O-])cc2)C(=O)c2ccccc21	0	53	0	0	0	0
Cc1ccc(Nc2nc(CSc3nnc(-c4ccncc4)n3C)cs2)cc1	0	0	72	76	0	0
O=C(CCCC(=O)N(CC(=O)NC1CCCCC1)c1ccccc1F)Nc1ccccn1	0	0	-	0	0	0
COc1ccc(N2CCN(CCNC(=O)CCCn3c(=O)[nH]c4cc(Cl)ccc4c3=O)CC2)cc1	0	52.8	0	0	0	0
Oc1c(C=Nc2ccc(Cl)cn2)sc2ccccc12	0	0	0	0	57	66
Cc1ccc2oc(-c3ccccc3C(=O)O)cc(=O)c2c1	0	0	0	0	0	0
O=C(c1cccs1)c1ccccc1Cc1cccs1	-	0	-	0	-	-
SMILES	SENP8 block-1	SENP8 block-2	PPC-1+TRAIL kill	C8 TRAIL sens	SENP7 inh	SENP6 block
CC1Nc2ncnc(N3CCN(c4ccccc4)CC3)c2N(Cc2ccc(Br)cc2)C1=O (stereo unspecified)	0	0	-	0	0	0
CNc1nc(N/N=C/c2cc([N+](=O)[O-])ccc2F)nc(Nc2ccccc2)n1	-	0	-	57.6	-	-
CC1CC(=O)N(c2ccc(NCCc3ccccc3)c([N+](=O)[O-])c2)C1=O (stereo unspecified)	0	0	0	0	0	0
Oc1ccccc1O	0	0	-	0	0	0
Nc1nc(N)c2cc(CNc3ccc(Cl)c(Cl)c3)ccc2n1	-	0	-	95	-	-
CC(C)(C)c1ccc(C(=O)Nc2cccc(C(=O)N3CCOCC3)c2)cc1	0	0	-	63	0	0

Bioassay records: PubChem, Sanford-Burnham Center for Chemical Genomics
